Data published in PubChem BioAssay AID1347043 (National Center for Advancing Translational Sciences (NCATS), 2019).
Screen size: about 76,000 compounds; about 1,900 (2.5%) were called active. About 5% were inconclusive and are not listed. The sample holds actives, similar compounds and a random draw of the others, so the mix is not that of the screen. Calls follow the shape of the dose curve; as a rule, active = well fitted inhibition curve with a large enough effect; inconclusive = small, poorly fitted or top-dose-only effect; inactive = flat fitted curve, though single readings scatter.

Target: Luciferin 4-monooxygenase (Photinus pyralis) (UniProt P08659)
Experiment: Firefly luciferase inhibition profiling of diverse chemical library using quantitative high-throughput screening; also: nearly all actives have a fitted effect of over 65% in size
Settings: purified P. pyralis luciferase, luminescence, biochemical; series mostly up to 115 µM; activity change, negative = inhibition: at the top concentration
Text: Firefly (Photinus pyralis) luciferase is one of the most commonly used transcriptional reporters for a number of reasons. It is considered one of the more dynamically responsive reporters - that is, responsive to changes in reporter transcription - as it requires no post-translational modifications and is enzymatically active directly after protein synthesis (Wood, 1998). Additionally, the half-life of the luciferase protein is short relative to other reporter-gene products (Wood, 1995). Whereas reporters with long half-lives potentially allow for increased signal due to accumulation of reporter-gene product, once accumulated in the cell, dynamic changes in reporter-gene expression may be difficult to detect(Fan and Wood, 2007; Almond et al., 2004). It has been shown that wild-type P. pyralis luciferase has a half-life of approximately four hours in mammalian cells (Thompson et al., 1991). Firefly luciferase reporter-gene assays are also generally considered one of the most sensitive assay types (Wood, 1995; Wood, 1998). Although light produced in a bioluminescence reaction is of lower intensity than that produced during fluorescence emission, this is offset by little to no background light inherent to luminescent assays. Thus the luciferase reporter can be expressed at much lower levels than fluorescent proteins while still providing robust signal. However, it was initially observed, in 1991, by Thompson et al., that compounds that resemble the substrates of firefly luciferase (FLuc) can act as competitive inhibitors of the enzyme, and that these compounds, upon interaction with luciferase in the cell, can actually stabilize the protein and increase its half-life. Accumulated intracellular FLuc protein can be measured as an increase in luminescence signal, upon addition of detection reagents (which contain high concentrations of FLuc substrates) commonly used in high-throughput screening. In cell-based reporter gene assays that use FLuc as the reporter gene to quantitate the potential influence of a given compound against the target biology, this apparent increase in luminescence can mistakenly be interpreted as identification of a compound that is active against the target of interest. FLuc inhibitory compounds that stabilize the FLuc protein will give an identical read-out, making it difficult to distinguish compounds that are active against the target from those active against FLuc. In summary, the results generated here constitutes a valuable resource for the scientific community and provides insight on identifying compounds with inhibitory activity for the commonly-used reporter, firefly luciferase. References: -Almond, B., Zdanovsky, A., Zdanovskaia, M., Ma, D., Stecha, P., Paguio, A., Garvin, D., and Wood, K. (2004). Introducing the Rapid Response Reporter Vectors. Promega Notes 87, 18-22. -Fan, F., and Wood, K.V. (2007). Bioluminescent assays for high-throughput screening. Assay Drug Dev Technol 5, 127-136. -Thompson, J.F., Hayes, L.S., and Lloyd, D.B. (1991). Modulation of firefly luciferase stability and impact on studies of gene regulation. Gene 103, 171-177. -Wood, K.V. (1998). The chemistry of bioluminescent reporter assays. Promega Notes 65, 14-20. -Wood, K.V. (1995). Marker proteins for gene expression. Curr Opin Biotechnol 6, 50-58.
Reagents: 50mM Tris acetate, pH 7.5; 10mM Mg acetate; 10uM D-luciferin (Sigma #L9504); 10uM ATP; 0.01% Tween-20; 0.05% BSA; 10nM P. pyralis luciferase (Sigma #L9506) Control compounds used were two known firefly luciferase inhibitors (compounds (2) and (5) in Auld et al., 2010), and DMSO. Assay Summary: Three microliters containing firefly luciferase substrates in buffer (final concentrations: 50mM Tris acetate, pH 7.5, 10mM Mg acetate, 0.01% Tween-20, 0.05% BSA, 10uM D-luciferin, and 10uM ATP) are dispensed into each well of a Greiner white, solid-bottom 1536-well format plate using a flying reagent dispenser (FRD). […]
% is scaled to controls: 0 for no effect and ±100 for the full control effect.

Sequence of Luciferin 4-monooxygenase (Photinus pyralis) (P08659 whole entry, looked up): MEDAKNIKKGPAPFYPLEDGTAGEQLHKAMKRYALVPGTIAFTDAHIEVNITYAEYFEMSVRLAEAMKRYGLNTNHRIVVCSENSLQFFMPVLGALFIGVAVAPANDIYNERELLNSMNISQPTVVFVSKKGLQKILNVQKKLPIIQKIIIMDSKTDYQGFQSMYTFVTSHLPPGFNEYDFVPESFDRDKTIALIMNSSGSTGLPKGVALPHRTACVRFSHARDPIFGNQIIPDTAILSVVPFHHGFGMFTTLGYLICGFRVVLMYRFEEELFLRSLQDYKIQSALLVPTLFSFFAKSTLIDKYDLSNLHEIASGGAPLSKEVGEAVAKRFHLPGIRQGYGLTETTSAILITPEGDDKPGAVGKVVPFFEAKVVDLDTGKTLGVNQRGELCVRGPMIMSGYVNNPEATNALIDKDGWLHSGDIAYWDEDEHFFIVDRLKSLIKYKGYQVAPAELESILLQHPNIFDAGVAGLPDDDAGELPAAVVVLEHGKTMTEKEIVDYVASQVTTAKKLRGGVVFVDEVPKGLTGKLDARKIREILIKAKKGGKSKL

Activity change, negative = inhibition, inactive:
COc1ccc(CCC(=O)N2CCC(c3n[nH]c(=O)n3-c3ccc(C)cc3)CC2)cc1 8.18%, CN1C(=O)CO[C@H]2CN(C(=O)c3ccccc3)C[C@H]21 0.13% [at 230 µM], CN(c1ccccc1)c1cc(=O)c2ccnc(-c3ccc(CO)cc3)c2o1 -21.1% [at 172 µM], COC(=O)c1ccccc1NC(=O)Cn1nc2n(c1=O)CCCCC2 -2.82%, COc1ccc(-c2noc([C@@H]3CCCN3C(=O)CCCc3ccccc3)n2)cc1OC -2.67%, Cc1cccn2c(CC(=O)NCC3CCN(c4cnn(C)c(=O)c4)C3)cnc12 (stereo not drawn) 10.5%, O=C(NCc1ccccn1)C1CN(S(=O)(=O)c2cccs2)CC12CCCCC2 (stereo not drawn) -9.22%, CN(C)C[C@@H]1CN(Cc2ccccn2)C[C@H]1NC(=O)c1ccc2cc[nH]c2c1 -1.46%, CCC(C)NC(=O)Cc1csc2nc(C)c(-c3cc(C)n(-c4ccc(C(C)C)cc4)n3)c(=O)n12 (stereo not drawn) -9.06%, O=C(c1ccccc1-n1cccn1)N1CCN(Cc2ccccc2CO)CC1 6.18%, CCn1ncc(N2CCC(NC(=O)C(C)c3ccccc3)CC2)cc1=O (stereo not drawn) 6.63%, CC(=O)N1CCc2ccc(C(=O)N3CCCCCC3)cc21 -12.8%, CN(CCNC(=O)CCc1cc2ccccc2[nH]c1=O)C1CCCCC1 -3.21%, CCOc1ccc(Nc2ncncc2-c2nc(-c3ccccc3)no2)cc1 5.94%, CN(C)C(C(=O)N1CCC(OCc2cccnc2)CC1)c1cccc(F)c1 (stereo not drawn) 0.25%, O=C(NCC1Cn2cccc2C(=O)N1Cc1ccccc1)c1ccc(F)cc1 (stereo not drawn) -1.37%, Cc1cccc(NC(=O)C2CC(=O)N(c3n[nH]c4ccccc34)C2)n1 (stereo not drawn) -2.55%, COCCn1c(=O)n([C@H]2CCCN(C(=O)c3cc4ccccc4[nH]3)C2)c2ncccc21 8.11%, Cc1cc(CN(C)C(=O)c2cc(COc3ccc(F)cc3F)on2)n[nH]1 -9.52%, Cc1noc(CC2CCOC3(CCN(C(=O)c4ccc(C#N)cc4)CC3)C2)n1 (stereo not drawn) -10.8%, Cn1ccc(Nc2cc3c(cn2)CN(CCc2ccccc2)CCN3)n1 3.4% [at 172 µM], Cc1cccc(CN2CCc3nc(C(=O)Nc4ccc(Cl)cc4)oc3CC2)c1 0.619% [at 172 µM], CC(C)COc1cc(=O)n2c(c1C(=O)NCCCN1CCOCC1)CCCCC2 -4.23%, N#Cc1ccc(O[C@@H]2COCC[C@H]2NC(=O)CCCn2cccn2)cc1 0.744%, COc1ncccc1-c1cc(-c2cn[nH]c2)c2cncn2c1 10% [at 230 µM], NC(=O)c1cccc(-c2ncc3c(n2)OCCN(Cc2ccccc2)C3=O)c1 -12.7% [at 172 µM], COc1ccc(OC)c(S(=O)(=O)N2CCCCCCNC(=O)CC2c2ccccc2)c1 (stereo not drawn) -6.43%, CCc1noc(-c2ccn3c(CNC(=O)c4ccc(OC)c(F)c4)nnc3c2)n1 3.28%, O=C([C@H]1C[C@H](Oc2cccnc2)CN1C(=O)CCCc1ccccc1)N1CCOCC1 4.94%, Fc1ccc2oc([C@H]3CCN(C4CCOCC4)C3)nc2c1 -11% [at 230 µM], O=C(Nc1ccc([C@@H](O)[C@H]2COCC(=O)N2Cc2ccccc2F)cc1)c1ccccc1 -24.9% [at 172 µM], CC(C)NC(=O)C1COC2(CCN(C(=O)c3ccccc3Cl)CC2)N1C(=O)c1ccccc1 (stereo not drawn) -6.51%, Cc1noc(-c2cccc(OC3CN(C(=O)NCCc4ccccc4)C3)c2)n1 6.4%, COc1ccc(C)cc1NC(=O)Cn1nc2n(c1=O)CCCC2 -4.41%, COc1ccc(C(=O)N2CCC(N3CC(OC)C34CCOCC4)CC2)c(OC)c1 (stereo not drawn) 2.6%, O=C(Nc1ccc([C@@H](O)[C@H]2COCC(=O)N2Cc2ccccc2F)cc1)C1CCCCC1 6.26%, C[C@H]1CN(C(=O)Nc2ccc(F)cc2)C[C@@H]1c1nc(-c2ccccc2)no1 -3.1%, CCOC(=O)c1ccc(NC(=O)N2Cc3[nH]cnc3C[C@H]2c2nc(-c3ccc(Cl)cc3)no2)cc1 -15.6%, c1cc(-c2nc3ccncc3[nH]2)ccn1 -13.8% [at 230 µM]

Potency, active:
COc1ccc(-c2ncc3c(n2)OCCN(Cc2ccccc2)C3=O)cn1 15.8 µM, CC(=O)NC1(C)CN(Cc2ccc(-c3ccc4c(ccn4C)c3)s2)C1 0.316 µM, O=C(NC1CCN(c2cc(-c3ccc(F)cc3)[nH]n2)C1)c1cc2ccccc2[nH]1 (stereo not drawn) 6.31 µM, O=C(CCCc1ccccc1)N1CCC2(CC1)CC(O)CCO2 (stereo not drawn) 5.62 µM, COc1ccc(CN2CCOc3nc(-c4cc(F)cc(OC)c4)ncc3C2=O)cc1 28.2 µM, CC(C)(C)c1ccc(N2C(=O)[C@@H]3C[C@@H](NC(=O)[C@@H](O)c4ccccc4)CCN3C2=O)cc1 35.5 µM, Clc1ccc2oc([C@H]3CCN(Cc4ccccc4)C3)nc2c1 20 µM, CN(C)CCN(C)c1ccc(-c2nc(-c3ccccc3F)no2)cn1 15.8 µM, Cc1cccc(-c2noc([C@@H]3Cc4nc[nH]c4CN3C(=O)Nc3ccccc3)n2)c1 50.1 µM
